Consider 40 molecules from the antibiotic and cytotoxicity screens of Wong et al. (2023).

Among all 39,000 compounds or so, about 1,500 (3.8%) were called active. Many of the other results were omitted from the sample, so actives are more common in it than they were.

The test system of this assay is HSkMC (human skeletal muscle cells). The assay can be described thus: cytotoxicity call (relative viability < 0.9). The conditions noted are these: 10 µM.
`COc1ccc(C#Cc2ccc3c(c2)[C@]2(C(=O)N3)[C@H](C(=O)Nc3nc4ccccc4s3)[C@H]3C(=O)O[C@H](c4ccccc4)[C@H](c4ccccc4)N3[C@@H]2c2ccc(O)cc2)cc1`: the cytotoxicity call was “inactive”.

As for `COCC(=O)Nc1ccc2c(c1)C(=O)N(C)C[C@@H](OC)[C@@H](C)CN(Cc1ccccc1OC)[C@@H](C)CO2`, the cytotoxicity call was “inactive”. The same measure for `Cc1nn(C[C@@H](O)Cn2cnc3c2c(=O)n(C)c(=O)n3C)c(C)c1Br`: “inactive”; for `CO[C@@H]1CN(C)C(=O)c2cc(NS(C)(=O)=O)ccc2OC[C@H](C)N(C(=O)C2CCCCC2)C[C@@H]1C`: “inactive”. The same measure for `OCc1cccc(CO)n1`: “inactive”; for `C[C@@H]1CN([C@@H](C)CO)C(=O)c2cccc(NC(=O)Nc3ccc(C(F)(F)F)cc3)c2O[C@@H]1CN(C)CC1CCCCC1`: “inactive”. The same measure for `CCc1cc(=O)oc2c(C)c(O[C@@H]3O[C@H](CO)[C@@H](O)[C@H](O)[C@H]3O)ccc12`: “active”; for `COC1C(O)CC(=O)OC(C)CC=CC=CC(O)C(C)CC(CC=O)C1OC1OC(C)C(OC2CC(C)(O)C(OC(=O)CC(C)C)C(C)O2)C(N(C)C)C1O` (stereo not given) [KITASAMYCINS [A1 shown] ]: “inactive”; for `CCCC[C@@H](C)/C=C(C)/C=C(\C)C(=O)NC1=C[C@@](O)(/C=C/C=C/C=C/C(=O)NC2C(=O)CCC2=O)[C@@H]2O[C@@H]2C1=O`: “active”. Turning to `C[C@@H]1CCCCO[C@H](CN(C)C(=O)Nc2cccc3ccccc23)[C@H](C)CN([C@@H](C)CO)C(=O)c2cc(NS(=O)(=O)c3cn(C)cn3)ccc2O1`, the cytotoxicity call was “inactive”. To `CC(C)CC#Cc1ccc2c(c1)O[C@H](CN(C)C(=O)c1ccncc1)[C@@H](C)CN([C@H](C)CO)S2(=O)=O` belongs “inactive”; to `COc1ccc2c3c([nH]c2c1)[C@H](CO)N(Cc1ccc(cc1)Cl)C[C@]13CN(CCc2ccccc2)C1`, “active”. In the case of `C[C@H]1CCCCO[C@H](CN(C)C(=O)C2CCCCC2)[C@@H](C)CN([C@@H](C)CO)C(=O)c2cc(NC(=O)Nc3cccc4ccccc34)ccc2O1`, the cytotoxicity call is “inactive”. The same measure for `CC(C)NC(=O)Nc1ccc2c(c1)C(=O)N([C@@H](C)CO)C[C@H](C)[C@@H](CN(C)Cc1ccc3c(c1)OCO3)O2`: “inactive”. The same measure for `C[C@@H]1CCCCO[C@@H](CN(C)CC2CCCCC2)[C@H](C)CN([C@@H](C)CO)C(=O)c2cc(NC(=O)Nc3cccc4ccccc34)ccc2O1`: “inactive”. The same measure for `CCCCCCCC/C=C\CCCCCCCC(N)=O`: “inactive”; for `CC(C)NC(=O)Nc1ccc2c(c1)CC(=O)N([C@H](C)CO)C[C@H](C)[C@@H](CN(C)S(=O)(=O)c1cccs1)O2`: “inactive”; for `CC(=NNC(=O)c1nnn(-c2nonc2N)c1CN1CCC(C)CC1)c1cccc(Br)c1`: “inactive”. For the molecule `C[C@H]1CN([C@@H](C)CO)C(=O)c2c(c3ccccc3n2C)-c2ccccc2CO[C@H]1CN(C)C(=O)c1ccc(F)cc1`, the cytotoxicity call was “inactive”. The same measure for `CC(C)NC(=O)N(C)C[C@H]1OCCCC[C@@H](C)Oc2ccc(NC(=O)Nc3ccc(C(F)(F)F)cc3)cc2C(=O)N([C@@H](C)CO)C[C@H]1C`: “inactive”; for `COc1ccc(CN(C)C[C@@H]2OCCCC[C@H](C)Oc3ccc(NC(=O)C4CCCCC4)cc3C(=O)N([C@@H](C)CO)C[C@@H]2C)cc1`: “inactive”; for `Cc1noc(C)c1S(=O)(=O)Nc1ccc2c(c1)CC(=O)N([C@H](C)CO)C[C@H](C)[C@@H](CN(C)S(C)(=O)=O)O2`: “inactive”. The same measure for `C[C@H](CO)N1C[C@H](C)[C@H](CN(C)CC2CCCCC2)OCCCC[C@H](C)Oc2ccc(NC(=O)Nc3ccccc3)cc2C1=O`: “active”; for `COc1ccc2c3c(n(c2c1)C)[C@@H](CO)N(C[C@]13CN(C1)C(=O)c1ccncc1)C(=O)C1CCOCC1`: “inactive”; for `N[C@@H]1CCCN(c2c(Br)cnc3[nH]cc(NC(=O)C4CC4)c23)C1`: “active”. The same measure for `C[C@@H]1CN([C@@H](C)CO)C(=O)c2cc(NC(=O)Nc3ccc(F)cc3)ccc2O[C@H]1CN(C)Cc1ccc(C(F)(F)F)cc1`: “active”; for `O=C(CCCCCCC(=O)N/N=C/c1cc(I)cc(I)c1O)NO`: “active”.

For the molecule `CCC(=O)N[C@H]1C=C[C@H](CC(=O)OC)O[C@@H]1CO`, the cytotoxicity call is “inactive”.

For the molecule `C[C@H]1CCCCO[C@H](CN(C)C(=O)c2ccccc2)[C@@H](C)CN([C@@H](C)CO)C(=O)c2cc(NC(=O)c3ccccc3)ccc2O1`, the cytotoxicity call was “inactive”. The same measure for `COc1ccc(NC(=O)Nc2ccc3c(c2)CC(=O)N([C@H](C)CO)C[C@H](C)[C@H](CN(C)Cc2ccc(C(F)(F)F)cc2)O3)cc1`: “inactive”; for `Cc1noc(C)c1S(=O)(=O)Nc1ccc2c(c1)CC(=O)N([C@H](C)CO)C[C@H](C)[C@@H](CN(C)S(=O)(=O)c1cccs1)O2`: “inactive”. The same measure for `C[C@H]1CCCCO[C@H](CN(C)C(=O)Nc2ccc(C(F)(F)F)cc2)[C@@H](C)CN([C@@H](C)CO)C(=O)c2cc(NS(C)(=O)=O)ccc2O1`: “inactive”; for `C[C@@H]1CN([C@@H](C)CO)C(=O)Cc2cc(NC(=O)CCCCCC(=O)Nc3ccccc3N)ccc2O[C@H]1CN(C)Cc1ccc(C(F)(F)F)cc1`: “inactive”; for `Cc1ccc(S(=O)(=O)N(C)C[C@H]2Oc3ccc(N(C)C)cc3CC(=O)N([C@H](C)CO)C[C@@H]2C)cc1`: “inactive”. The same measure for `C[C@@H]1CN([C@@H](C)CO)C(=O)c2ccccc2-c2ccccc2CO[C@H]1CN(C)S(=O)(=O)c1ccc(C(F)(F)F)cc1`: “inactive”. Regarding `COc1ccc(S(=O)(=O)Nc2cccc3c2O[C@@H](CN(C)CC2CC2)[C@@H](C)CN([C@H](C)CO)C3=O)cc1`, the cytotoxicity call is “inactive”. With `CCCCc1c(C)nc2ccc(Br)cc2c1SC(N)N`, the cytotoxicity call was “inactive”. To `O=C(C[C@@H]1CC[C@H]2[C@@H](COC[C@@H](O)CN2C(=O)Nc2cccc(F)c2)O1)NCCCN1CCOCC1` belongs “inactive”.

Consider `C[C@H]1CN([C@@H](C)CO)C(=O)c2cc(-c3cccc(C#N)c3)cnc2O[C@@H]1CN(C)C(=O)c1cnccn1`, for which the cytotoxicity call is “inactive”.

Take `Cc1ccc(S(=O)(=O)N(C)C[C@@H]2Oc3cc(Br)ccc3S(=O)(=O)N([C@@H](C)CO)C[C@@H]2C)cc1`: the cytotoxicity call was “inactive”.
